This note sets out measurements from the supplement of paper PMC6658780.

Structures can show the parent of a compound that is named as a salt. ± gives the standard deviation of the averaged measurements.

The first experiment concerns Klebsiella pneumoniae NCTC-13439. In words: percent growth inhibition of drug alone vs DMSO control; higher = more growth inhibition. To be noted: antibiotic (0.125x MIC): none (0.1% DMSO); 7 µM.
As to `Cc1nc2n(c(=O)c1CCN1CCC(c3noc4cc(F)ccc34)CC1)CCCC2` [Risperidone], the “percent growth inhibition of drug alone” value was -5.2 ± 14%.
With `NC(=O)N/N=C/c1ccc([N+](=O)[O-])o1` [Nitrofural], the “percent growth inhibition of drug alone” value is -7.28 ± 2%.
Consider `O=C(OCC(O)CO)c1ccccc1Nc1ccnc2cc(Cl)ccc12` (stereo not drawn) [Glafenine hydrochloride], for which the “percent growth inhibition of drug alone” value was -9.8 ± 14%.
On the same count and under the same terms, the result for `CCN1CCN(c2cc3c(cc2F)c(=O)c(C(=O)O)cn3C2CC2)CC1` [Enrofloxacin] reads 3.46 ± 4.9%; that for `C[C@H](N)[C@H](O)c1cccc(O)c1` [Metaraminol bitartrate], -7.73 ± 11%; that for `NC1CCN(c2c(F)cc3c(=O)c(C(=O)O)cn(C4CC4)c3c2Cl)C1` (stereo not drawn) [Clinafloxacin], 13.5 ± 8.8%.
Consider `COc1c(N2CCNC(C)C2)c(F)cc2c(=O)c(C(=O)O)cn(C3CC3)c12` (stereo not drawn) [Gatifloxacin], for which the “percent growth inhibition of drug alone” value is 12.5 ± 5.8%.
On to `COc1c(N2C[C@@H]3CCCN[C@@H]3C2)c(F)cc2c(=O)c(C(=O)O)cn(C3CC3)c12` [Moxifloxacin], for which the “percent growth inhibition of drug alone” value turned out to be 12.5 ± 0.24%.
For the compound `Cc1c(F)c(N2CCNC(C)C2)cc2c1c(=O)c(C(=O)O)cn2C1CC1` (stereo not drawn) [Grepafloxacin], the “percent growth inhibition of drug alone” value was found to be 13 ± 6.5%.
On the same count and under the same terms, as for `COc1ccc(OC)c(C(O)CNC(=O)CN)c1` (stereo not drawn) [Midodrine hydrochloride], the figure is -12.1 ± 4.3%.
Take `C#C[C@]1(OC(C)=O)CC[C@H]2[C@@H]3CCC4=CC(=NO)CC[C@@H]4[C@H]3CC[C@@]21CC` (mixture of isomers) [Norgestimate]: the “percent growth inhibition of drug alone” value was -4.1 ± 1.3%.
Same read-out and setting: as for `N=C(NCCCCCCNC(=N)NC(=N)Nc1ccc(Cl)cc1)NC(=N)Nc1ccc(Cl)cc1` [Chlorhexidine], the figure is 2.54 ± 9.5%; as for `NC1CCN(c2nc3c(cc2F)c(=O)c(C(=O)O)cn3-c2ccc(F)cc2F)C1` (stereo not drawn) [Tosufloxacin hydrochloride], 56.5 ± 19%.

Staying with this experiment, now noted: antibiotic (0.125x MIC): none (0.1% DMSO); 20 µM.
`Cc1nc2n(c(=O)c1CCN1CCC(c3noc4cc(F)ccc34)CC1)CCCC2` [Risperidone]: the “percent growth inhibition of drug alone” value is -6.94 ± 7.8%.
As to `NC(=O)N/N=C/c1ccc([N+](=O)[O-])o1` [Nitrofural], the “percent growth inhibition of drug alone” value stood at 11.8 ± 8.7%.
As to `O=C(OCC(O)CO)c1ccccc1Nc1ccnc2cc(Cl)ccc12` (stereo not drawn) [Glafenine hydrochloride], the “percent growth inhibition of drug alone” value is 3.73 ± 17%.
Still for that read-out and setting: the result for `C[C@H](N)[C@H](O)c1cccc(O)c1` [Metaraminol bitartrate] reads -0.507 ± 15%.
Regarding `Cc1c(F)c(N2CCNC(C)C2)cc2c1c(=O)c(C(=O)O)cn2C1CC1` (stereo not drawn) [Grepafloxacin], the “percent growth inhibition of drug alone” value is 23.5 ± 9.9%.
On the same count and under the same terms, the result for `COc1ccc(OC)c(C(O)CNC(=O)CN)c1` (stereo not drawn) [Midodrine hydrochloride] reads -4.02 ± 9.3%; that for `C#C[C@]1(OC(C)=O)CC[C@H]2[C@@H]3CCC4=CC(=NO)CC[C@@H]4[C@H]3CC[C@@]21CC` (mixture of isomers) [Norgestimate], -14.2 ± 4.9%.
Same read-out and setting: the result for `N=C(NCCCCCCNC(=N)NC(=N)Nc1ccc(Cl)cc1)NC(=N)Nc1ccc(Cl)cc1` [Chlorhexidine] reads 57.6 ± 4.2%; that for `CC(=O)CCCCn1c(=O)c2c(ncn2C)n(C)c1=O` [Pentoxifylline], 2.73 ± 3.2%.
With `NC1CCN(c2nc3c(cc2F)c(=O)c(C(=O)O)cn3-c2ccc(F)cc2F)C1` (stereo not drawn) [Tosufloxacin hydrochloride], the “percent growth inhibition of drug alone” value was found to be 99.38 ± 0.74%.
